For 40 compounds, parasite survival results are on record in the supplement of paper PMC10941209.

A number with no mark means an inactive call.

The assay deals with Toxoplasma gondii RH 2F1 tachyzoites (intracellular in HFF). The assay is described as follows: parasite survival relative to DMSO control; higher = less antiparasitic activity, active = 20 or less. Conditions: 1 µM; 72 h. On the procedure: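 Primary single-dose screen of the MMV Pandemic Response Box at 1 uM against T. gondii RH-2F1 (beta-galactosidase) tachyzoites in HFF cells, 72 h at 37 C. Parasite growth read by CPRG absorbance at 570 nm and normalised to DMSO-treated infected controls (% survival); pyrimethamine was the reference drug. The paper calls at least 80% inhibition a hit.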
Take `CN1CCN(c2ccc3[nH]c(-c4ccc5[nH]c(-c6ccc(O)cc6)nc5c4)nc3c2)CC1`: the parasite survival is 35.3%.

With `CC(C)CCN1C(=O)C(C2=NS(=O)(=O)c3cc(NS(C)(=O)=O)ccc3N2)=C(O)[C@@H]2[C@H]3CC[C@H](C3)[C@@H]21`, the parasite survival was 72.3%.

Consider `CC(C)(C)c1cc(CCC(=O)N2CCC2)cc(C(C)(C)C)c1O`, for which the parasite survival is 52.9%.

As for `O=C(NCc1ccc2c3c(cccc13)C(=O)N2)c1cccs1`, the parasite survival is 75.5%.

For the compound `O=C(c1cc(O)nc2ccccc12)N1CCN(c2ccccc2)CC1`, the parasite survival was 77.5%.

On to `O=C(Nc1ccc(Cl)c(C(F)(F)F)c1)C(CCCl)C(=O)Nc1ccc(Cl)c(C(F)(F)F)c1`, for which the parasite survival is 15.6% (active).

`Cc1ccc(NC(=O)c2ccc(CN3CCN(C)CC3)cc2)cc1Nc1nccc(-c2cccnc2)n1`: the parasite survival was 61%.

For `O=C(NC1CCCc2c1[nH]c1ccc(Cl)cc21)c1ccccn1` (stereo not given), the parasite survival is 63.8%.

As to `CC[C@@]1(O)C(=O)OCc2c1cc1n(c2=O)Cc2cc3c(CN(C)C)c(O)ccc3nc2-1`, the parasite survival is 50.5%.

On to `CC1CCc2c(N3CCC(O)CC3)c(F)cc3c(=O)c(C(=O)O)cn1c23` (stereo not given), for which the parasite survival was 51%.

As for `CC[C@H](NC(=O)[C@H](C)NC)C(=O)N1C[C@@H](O)C[C@H]1Cc1c(-c2[nH]c3cc(F)ccc3c2C[C@@H]2C[C@H](O)CN2C(=O)[C@H](CC)NC(=O)[C@H](C)NC)[nH]c2cc(F)ccc12`, the parasite survival is 8.15% (active).

With `O=C(Nc1[nH]c(=O)ncc1F)c1ccccc1`, the parasite survival was 84.3%.

As to `Nc1nc2c(Cc3cccnc3)c[nH]c2c(=O)[nH]1`, the parasite survival is 72.8%.

As for `Cc1nc2ccc(Oc3ccccc3)cc2c2c1CCN2CCc1ccccc1`, the parasite survival is 8.56% (active).

Consider `Fc1ccc(-c2nc(-c3c[nH]c4ccc(Br)cc34)[nH]c2-c2ccc(F)cc2)cc1`, for which the parasite survival is 36.6%.

On to `O=C(CCc1ccc2c(c1)OCO2)NCc1ccc(-c2ccccc2F)cc1`, for which the parasite survival is 54.9%.

Take `O=C(NCc1ncc(C(F)(F)F)cc1Cl)c1c(Cl)cccc1Cl`: the parasite survival was 45.4%.

For `Cc1ccc(NC(=O)c2cc(Cl)ccc2O)cc1`, the parasite survival is 42.3%.

Regarding `Nc1nc(C(F)(F)F)cc2c1[nH]c(=O)n2Cc1ccccc1`, the parasite survival is 49.1%.

With `Cc1c(CN(C)C(=O)/C=C/c2cnc3c(c2)C(C)(C)C(=O)N3)oc2ccccc12`, the parasite survival was 54.1%.

For `O=[N+]([O-])c1cn2c(n1)OC[C@@H](OCc1ccc(OC(F)(F)F)cc1)C2`, the parasite survival is 45.2%.

For the compound `CC(C)(C)c1ccc(C(=O)NC(=O)N2CCCc3ccccc32)cc1`, the parasite survival is 49.9%.

Turning to `CCCCc1ccc(S(=O)(=O)Nc2cc(C)on2)cc1`, the parasite survival was 39.1%.

Consider `COc1ccc(CNC(=O)C(NS(=O)(=O)c2ccc3nc(C)sc3c2)C(C)C)cc1` (stereo not given), for which the parasite survival is 56.4%.

`Cc1c[nH]c(=O)nc1NCc1ccccc1`: the parasite survival was 49.9%.

In the case of `CCn1cc(C(=O)O)c(=O)c2cc(F)c(N3CCNC(C)C3)c(F)c21` (stereo not given), the parasite survival was 76%.

In the case of `N=c1n(CCN2CCCCC2)c2ccccc2n1CC(O)COc1ccc(Cl)cc1Cl` (stereo not given), the parasite survival is 10.8% (active).

As to `COc1cc(NCc2ccc3nc(N)nc(N)c3c2C)cc(OC)c1OC`, the parasite survival was 3.86% (active).

Consider `Cc1oncc1C(=O)Nc1ccc(C(F)(F)F)cc1`, for which the parasite survival was 77.7%.

Take `C[C@H](NC(CC(=O)c1ccccc1C(F)(F)F)C(=O)O)c1ccccc1` (stereo not given in full): the parasite survival was 63%.

Regarding `O=C1[C@H](CC[C@H](O)c2ccc(F)cc2)[C@@H](c2ccc(O)cc2)N1c1ccc(F)cc1`, the parasite survival is 91.5%.

Consider `CSc1ccc2c(c1)C(N1CCN(C)CC1)Cc1ccccc1S2` (stereo not given), for which the parasite survival was 34.5%.

Consider `C=CCc1cc(Cc2cnc(N)nc2N)cc(OC)c1O`, for which the parasite survival is 29.8%.

For the compound `CC(=O)N1c2ccccc2NC2=C(C(=O)CC(C)(C)C2)C1c1ccc(OCc2ccccc2)cc1` (stereo not given), the parasite survival is 46.7%.

`CC(C)Oc1ccc(-n2cnc3cc(/C=C\c4ccc(C(C)(C)O)cc4)ccc32)cc1`: the parasite survival is 31.7%.

As to `O=C(c1nc2c(C(F)(F)F)cc(C3CC3)cn2c1Cl)N1CCN([C@H]2CC[C@H](O)CC2)C(=O)C1`, the parasite survival is 21.1%.

`O=C(Nc1nnc(-c2ccc(Cl)cc2)o1)c1nc2ccccc2s1`: the parasite survival was 62.5%.

In the case of `C[Si]1(C)CCN(Cc2cc(-c3ccc(Cl)cc3)n(-c3ccc(Cl)cc3)n2)CC1`, the parasite survival was 13.7% (active).

Take `CCc1nc2ccccn2c1C(=O)NCc1ccccc1`: the parasite survival is 79.5%.

As to `CC[C@@]1(O)C(=O)OCc2c1cc1n(c2=O)Cc2cc3c([N+](=O)[O-])cccc3nc2-1`, the parasite survival was 57.5%.
